# Where “and” joins values, the source holds several entries; their conditions need not be identical. Equal entries are not always repeated. Calls of active or inactive are those of the source.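 Rule for the calls, unless noted: active = compounds whose cell count with miR-34 switched on is under 0.7 times the count with it off; inactive = the rest.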
# Experiments:
# [1] = stimulators of nuclear beta-catenin in C2C12, primary screen, imaging, WNT3A-conditioned medium, mouse C2C12, NPC library (AID 1117326; in the data active = nuclear beta-catenin stimulation mostly above about 4.2%, no sharp cut-off; inactive = mostly below about 10%); settings: stronger effect = higher value
# [2] = stimulators of insulin release from INS-1E, primary screen, cell-based, 5 mM glucose, NPC library (AID 1117329;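 active = compound raises insulin release from rat beta cells at 5 mM glucose, no numeric limit stated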); settings: rat INS-1E insulin secretion, at 10 µM, stronger effect = higher value
# [3] = growth inhibition of GSK3B-pretreated HCT116 cells – cell-based, CellTiter-Glo, 0.2 to 20 µM (AID 1117336;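 active = compounds lowering colon cancer cell viability after pretreatment blocking the GSK3B kinase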); settings: HCT116 viability after GSK3B inhibitor, at 20 µM, stronger effect = higher value
# [4] = inhibition of endothelial tube formation, primary screen, imaging, VEGF stimulated, CD31 staining, tube area, NPC library (AID 1117340;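 active = compound that reduces growth-factor-driven endothelial tube area in a mixed cell culture, no cutoff stated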); settings: VEGF-stimulated ADSC/ECFC co-culture, at 10 µM, stronger effect = higher value
# [5] = glucagon-like peptide 1 release enhancers, primary assay, NCI-H716 cell line, NPC library (AID 1117341;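 active = compound raises GLP1 secretion from the human gut endocrine cells, with no numeric limit stated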); settings: NCI-H716 cells, at 10 µM, stronger effect = higher value
# [6] = HCT116 colon cancer cell growth inhibition, primary screen, CellTiter-Glo luminescence, NPC library (AID 1117342;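 active = compounds that lower survival of HCT116 colon cancer cells in the luminescence readout, no numeric limit stated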); settings: at 20 µM (top of the series)
# [7] = CellTiter-Glo luminescent readout of SW480 viability loss, NPC library primary (AID 1117343;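 active = compounds that lower viability of the colon cancer cells in the luminescence readout, with no numeric limit stated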); settings: CellTiter-Glo luminescence; at 20 µM (top of the series) unless noted
# [8] = decreased DLD-1 cellular survival, CellTiter-Glo luminescent readout, NPC compound collection, primary HTS (AID 1117346;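 active = compounds that lower survival of DLD-1 colon cancer cells in the luminescence readout, no cutoff given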); settings: DLD-1 viability, CellTiter-Glo luminescence; at 20 µM (top of the series)
# [9] = differential killing of epithelial or mesenchymal cells, primary screen, imaging, PC-3E GFP, TEM4-18 mCherry, co-culture (AID 1345086;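 active = compounds killing one labelled cell type while sparing the other, by normalised counts and ratio limits, not self-fluorescent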;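 for all read-outs here: cells exposed to compound for 72 h before imaging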;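 for red/green cell ratio (normalised): normalised mesenchymal count divided by normalised epithelial count so high means epithelial killing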); settings: imaging cell counts, at 1 µM; for red/green cell ratio (normalised): actives lie on both sides, counts scaled to control wells, 1 = unselective
# [10] = sensitizers of A549 cells to miR-34 induction, primary screen, imaging, A549 dox-inducible miR-34, nuclei and caspase counts (AID 1347080); settings: A549 miR-34 inducible, Hoechst nuclei count, 48 h
# [11] = survival rescue of mitochondrial mutant cells in low glucose, primary screen, MELAS cybrids, Rieske KO mouse fibroblasts, CellTiter-Glo (AID 1508586;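 active = mean z-score across replicates of 1.96 or higher in either the MELAS or the Rieske mutant cell line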;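 note: z relative to plate mean and SD of compound and empty wells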)
# [12] = molecular target: NAD(+) hydrolase SARM1 (Homo sapiens) (UniProt Q6SZW1); test: SARM1 TIR NADase inhibitors, cell lysate, NAD-Glo luminescence (AID 1508614;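 active = compound whose remaining NAD level is above about 45 nM, limit read from the data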;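 note: higher remaining NAD means stronger inhibition of SARM1 NADase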); settings: SAM-TIR HEK293T lysate NADase, at 1 µM, stronger effect = higher value
# NAD(+) hydrolase SARM1 (Homo sapiens), sequence (Q6SZW1 whole entry, looked up): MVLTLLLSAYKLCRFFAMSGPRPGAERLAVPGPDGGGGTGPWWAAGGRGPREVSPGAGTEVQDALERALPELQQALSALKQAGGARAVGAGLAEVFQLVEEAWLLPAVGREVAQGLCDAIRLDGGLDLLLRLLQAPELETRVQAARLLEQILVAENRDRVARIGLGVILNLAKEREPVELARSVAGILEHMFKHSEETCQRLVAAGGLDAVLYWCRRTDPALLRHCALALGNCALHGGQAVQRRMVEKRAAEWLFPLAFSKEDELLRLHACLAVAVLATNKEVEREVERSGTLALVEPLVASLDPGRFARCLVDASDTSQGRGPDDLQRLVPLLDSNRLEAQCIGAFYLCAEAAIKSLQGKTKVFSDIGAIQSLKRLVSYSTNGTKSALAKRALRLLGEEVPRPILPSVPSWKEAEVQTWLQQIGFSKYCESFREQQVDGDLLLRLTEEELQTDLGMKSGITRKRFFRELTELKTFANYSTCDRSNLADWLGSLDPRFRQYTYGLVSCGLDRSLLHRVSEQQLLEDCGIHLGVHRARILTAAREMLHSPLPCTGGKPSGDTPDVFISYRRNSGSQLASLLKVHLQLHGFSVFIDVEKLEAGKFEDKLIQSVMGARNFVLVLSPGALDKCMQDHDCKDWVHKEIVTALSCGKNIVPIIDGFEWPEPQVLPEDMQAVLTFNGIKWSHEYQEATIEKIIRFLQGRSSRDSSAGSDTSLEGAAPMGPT
# [13] = hESC survival regulators, cell-based (AID 493140; call rule not given here;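 note: cells exposed to compounds for four days before counting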); settings: human embryonic stem cell survival screen; stronger effect = higher value
# [14] = liver-stage malaria parasite growth inhibition, primary screen, cell-based, HepG2, luciferase luminescence, HepG2 viability (AID 624349; in the data active = parasite load remaining mostly below about 12%, no sharp cut-off; inactive = mostly above about 10%;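 note: 100% = mean of DMSO negative control wells on the same plate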); settings: P. berghei liver stage in HepG2, luciferase luminescence, concentration not given here; parasite load remaining: stronger effect = lower value; viability: measured here: HepG2 viability without parasites
# [15] = measured here: epithelial PC-3E GFP cell survival
# [16] = measured here: mesenchymal TEM4-18 mCherry cell survival
# [17] = stronger effect = lower value, cell number ratio, induced over uninduced
# [18] = measured here: relative caspase fold change +Dox/-Dox
# [19] = measured here: total cells with miR-34 induction, stronger effect = lower value
# [20] = measured here: total cells without miR-34 induction
# [21] = MELAS cybrid survival, CellTiter-Glo 48 h, stronger effect = higher value
# [22] = Rieske KO mouse fibroblast survival, CellTiter-Glo 72 h
smiles,measurement,setting,value
CC(S)C(=O)NCC(=O)O (stereo not given),nuclear beta-catenin stimulation,[1]; at 10 µM,-0.5% (inactive)
same,nuclear beta-catenin stimulation,"[1]; stimulation, at 2 µM",0.7%
same,insulin secretion stimulation,[2],-0.8% (inactive)
same,viability decrease,[3],-7.03% (inactive)
same,tube area decrease,[4],17.7% (inactive)
same,GLP1 secretion stimulation,[5],-1.7% (inactive)
same,inhibition of viability,[6],-7.95% (inactive)
same,viability decrease (inhibition),[7],46.8% (inactive)
same,viability decrease (inhibition),[8],0.37% (inactive)
same,red/green cell ratio (normalised),[9],0.9 (inactive)
same,normalised cell number,[9]; [15],1.06
same,normalised cell number,[9]; [16],0.94
same,fold change,[10]; [17],0.956 (inactive) and 0.886 (inactive)
same,fold change,[10]; [18],0.809 and 0.891
same,cell count,[10]; [19],8410 and 8420
same,cell count,[10]; [20],8800 and 9500
same,z-score,[11]; [21],-0.286 (inactive)
same,z-score,[11]; [22],0.558
same,remaining NAD,[12],10 nM (inactive)
Cc1cc(=O)oc2cc(O)ccc12,survival,[13],5.33 (inactive)
same,parasite load remaining,[14],118% (inactive)
same,viability,[14],98.7%
same,nuclear beta-catenin stimulation,[1]; at 10 µM,-0.6% (inactive)
same,nuclear beta-catenin stimulation,"[1]; stimulation, at 2 µM",-0.4%
same,insulin secretion stimulation,[2],-1.7% (inactive)
same,viability decrease,[3],-10.2% (inactive)
same,tube area decrease,[4],-7.2% (inactive)
same,GLP1 secretion stimulation,[5],3.1% (inactive)
same,inhibition of viability,[6],13.6% (inactive)
same,viability decrease (inhibition),[7],12.3% (inactive)
same,viability decrease (inhibition),[8],-2.45% (inactive)
same,red/green cell ratio (normalised),[9],0.94 (inactive)
same,normalised cell number,[9]; [15],1.05
same,normalised cell number,[9]; [16],0.99
same,fold change,[10]; [17],0.873 (inactive) and 0.847 (inactive) and 0.939 (inactive)
same,fold change,[10]; [18],1.07 and 1.58 and 0.709
same,cell count,[10]; [19],8530 and 9030 and 8940
same,cell count,[10]; [20],9770 and 10700 and 9520
same,z-score,[11]; [21],-0.289 (inactive) and 0.464 (inactive)
same,z-score,[11]; [22],0.286 and 0.338
same,remaining NAD,[12],10 nM (inactive)
Clc1ccc(Cn2c(CN3CCCC3)nc3ccccc32)cc1,survival,[13],21.8 (inactive)
same,parasite load remaining,[14],30.7% (inactive) and 102% (inactive)
same,viability,[14],47.8% and 90.5%
same,nuclear beta-catenin stimulation,[1]; at 10 µM,3.1% (inactive)
same,nuclear beta-catenin stimulation,"[1]; stimulation, at 2 µM",3%
same,insulin secretion stimulation,[2],4.9% (inactive)
same,viability decrease,[3],-123% (inactive)
same,tube area decrease,[4],14.2% (inactive)
same,GLP1 secretion stimulation,[5],6.1% (inactive)
same,inhibition of viability,[6],34% (inactive)
same,viability decrease (inhibition),[7],61.5% (active)
same,viability decrease (inhibition),[8],19.7% (inactive)
same,red/green cell ratio (normalised),[9],0.77 (inactive)
same,normalised cell number,[9]; [15],1.28
same,normalised cell number,[9]; [16],0.98
same,fold change,[10]; [17],1.11 (inactive) and 0.92 (inactive)
same,fold change,[10]; [18],2.1 and 1.3
same,cell count,[10]; [19],5510 and 8130
same,cell count,[10]; [20],4960 and 8840
same,z-score,[11]; [21],0.821 (inactive)
same,z-score,[11]; [22],0.481
same,remaining NAD,[12],10 nM (inactive)
CN(C)CCN(Cc1ccc(Cl)cc1)c1ccccn1,survival,[13],0.25 (inactive)
same,parasite load remaining,[14],93.8% (inactive)
same,viability,[14],98.9%
same,nuclear beta-catenin stimulation,[1]; at 10 µM,1.9% (inactive)
same,nuclear beta-catenin stimulation,"[1]; stimulation, at 2 µM",1.4%
same,insulin secretion stimulation,[2],88.8% (active)
same,viability decrease,[3],-112% (inactive)
same,tube area decrease,[4],-2% (inactive)
same,GLP1 secretion stimulation,[5],7% (inactive)
same,inhibition of viability,[6],30.7% (inactive)
same,viability decrease (inhibition),[7],41.9% (inactive)
same,viability decrease (inhibition),[8],2.4% (inactive)
same,red/green cell ratio (normalised),[9],0.8 (inactive)
same,normalised cell number,[9]; [15],1.16
same,normalised cell number,[9]; [16],0.92
same,fold change,[10]; [17],0.853 (inactive)
same,fold change,[10]; [18],1.28
same,cell count,[10]; [19],7570
same,cell count,[10]; [20],8880
same,z-score,[11]; [21],-0.0317 (inactive)
same,z-score,[11]; [22],-0.776
same,remaining NAD,[12],10 nM (inactive)

# From PubChem BioAssay
